In the library only some 10% were active in any assay of this set; here they are far more common.
GLS inh – qHTS for Inhibitors of Glutaminase (GLS) | GLS enzymatic activity, qHTS titration | Potency, µM (titrated, usually from 45.5 µM), usual class: inhibitors | 410,000 tested, 0.21% active
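Compounds were pin-transferred onto hKGA, after which L-glutamine (1 mM solution) and a detection mix of glutamate oxidase, HRP and Amplex Red were added. Initial and 30 min RT fluorescence reads were collected.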
BAZ2B block – qHTS Assay for Inhibitors of BAZ2B; Bromodomain adjacent to zinc finger domain protein 2B (Homo sapiens), Q9UIF8; 360,000 tested, 4.4% active; Potency, µM (titrated, usually from 114 µM), actives largely listed as inhibitors; AlphaScreen BAZ2B-H3K14Ac peptide displacement; note: nearly all actives have a fitted effect of over 60% in size
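BAZ2B (50 nM) with biotin-H3(5-23)K14Ac peptide (50 nM) in PBS pH 7.4, 0.01% Tween-20, preformed 30 min, then compound 30 min at room temperature; top concentration 110uM. AlphaScreen streptavidin donor/nickel chelate acceptor beads (10 ug/mL final), 20 min dark, signal read.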
G9a inh – qHTS Assay for Inhibitors of Histone Lysine Methyltransferase G9a. Histone-lysine N-methyltransferase EHMT2 (Homo sapiens), Q96KQ7. G9a H3K9 monomethylation, AlphaScreen, 2 h. Potency, µM (highest dose often 102 µM), actives largely listed as inhibitors. 350,000 tested, 8.8% active; note: nearly all actives have a fitted effect of over 75% in size
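AlphaScreen read-out: biotin-H3K9 peptide (500 nM) methylation by 20 nM enzyme with 20 uM SAM, 2 h at room temperature after 15 min compound preincubation; anti-monomethyl H3K9 antibody plus donor/acceptor beads, 10 min dark.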
JMJD2A Tudor inh – qHTS Assay for Inhibitors of JMJD2A-Tudor Domain. 390,000 tested, 4.4% active. Lysine-specific demethylase 4A (Homo sapiens), O75164. Potency, µM (doses to about 114 µM), actives largely listed as inhibitors. AlphaScreen JMJD2A-Tudor / H3K4me3 peptide binding. AID 504339, 2011; note: nearly all actives have a fitted effect of over 50% in size
HP1b chromo inh – HTS for Inhibitors of HP1-beta Chromodomain Interactions with Methylated Histone Tails; AlphaScreen HP1-beta / biotin-H3K9me3 peptide binding; Potency, µM (doses to about 114 µM), hits mostly inhibitors; 390,000 tested, 0.56% active; AID 540317, 2011; note: nearly all actives have a fitted effect of over 70% in size
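Compound inhibition of the preformed complex between 50 nM HP1-beta and 50 nM biotinylated H3K9me3 peptide was read by AlphaScreen. Buffer was PBS pH 7.4 with 0.01% Tween-20. Incubations ran 30 min at room temperature, with 10 ug/mL donor/acceptor beads.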
Each line names hits and unclear results; the compound was inactive in the other large screens. Calls come from the whole dose curve; as a rule, active = well fitted curve in the direction sought with a large enough effect; inconclusive = small, poorly fitted or top-dose-only effect, or another doubt; inactive = no such curve, though single readings can be large; an effect the other way counts as inactive or inconclusive.

Cn1c(Cc2ccccc2)n[nH]c1=S	G9a inh 10µM, JMJD2A Tudor inh 28µM
CCCCn1c(N)c(N(CCC(C)C)C(=O)C2CC(=O)N(c3cccc(SC)c3)C2)c(=O)[nH]c1=O (stereo not given)	G9a inh 14µM
Cc1ccc(C(=O)Sc2cccccc2=O)cc1	BAZ2B block 39.8µM, G9a inh 10µM, HP1b chromo inh inconclusive
CC(=O)NC(=S)Nc1ccc(NC(=O)c2cccs2)cc1	G9a inh inconclusive
COc1ccc(-n2c(=O)c3c4c(sc3n3c(=S)[nH]nc23)CCCC4)cc1	GLS inh inconclusive, G9a inh inconclusive, JMJD2A Tudor inh 56.2µM
Cc1ccccc1-c1nc(Cc2ccccc2)no1	none
CCCOc1cccc(C2C(C(=O)c3cc4ccccc4o3)=C(O)C(=O)N2c2cc(C)on2)c1 (stereo not given)	BAZ2B block inconclusive, JMJD2A Tudor inh inconclusive
Cc1ccc(-n2c(Cn3c(C)nc4ccccc43)n[nH]c2=S)cc1	G9a inh 10µM, JMJD2A Tudor inh 8.91µM
CCOc1ccc(CNC(=O)C2CCCN(c3nn4cc(-c5ccc(OC)cc5)nc4s3)C2)cc1 (stereo not given)	none
COC(=O)c1ccc(COc2ccccc2/C=N/Nc2cccc(C(=O)O)c2)cc1	GLS inh inconclusive, G9a inh 25.1µM
CC(=O)Nc1cccc(NC(=O)CSc2nnc(Cc3cccn3C)n2-c2ccc(C)cc2)c1	BAZ2B block inconclusive, G9a inh 50µM
O=C(Cc1ccccc1)Nc1sc2c(c1C(=O)Nc1ccc(Cl)cc1)CCOC2	none (no result: GLS inh, BAZ2B block, G9a inh, HP1b chromo inh)
C=CCNC(=O)c1scc2c1CCCC2	G9a inh inconclusive
CCOc1ccc(NC(=O)CSc2nccn2C2CCCC2)cc1	none
C/C(=N\Nc1ccc([N+](=O)[O-])cc1)c1ccc(N2CCOCC2)cc1	none (no result: G9a inh)
O=C(O)CSC1=NS(=O)(=O)c2ccccc21	JMJD2A Tudor inh 17.8µM, HP1b chromo inh inconclusive (no result: GLS inh, BAZ2B block, G9a inh)
CC(C)OC(=O)c1cc2c(ccn2C)n1CC(=O)N(Cc1ccccc1)c1ccc(F)cc1	BAZ2B block 39.8µM, G9a inh 28.2µM, JMJD2A Tudor inh 17.8µM, HP1b chromo inh inconclusive
O=C(O)C(c1ccccc1)N1C(=O)/C(=C\c2ccc(O)c(O)c2)SC1=S (stereo not given)	GLS inh inconclusive, BAZ2B block 8.9µM, G9a inh 7.9µM, JMJD2A Tudor inh 20µM, HP1b chromo inh 25µM
CCCCC#Cc1ccccc1CC(=O)Nc1ccccc1	BAZ2B block inconclusive, G9a inh 7.9µM, JMJD2A Tudor inh inconclusive
CS(=O)(=O)c1ccc(C(=O)N2CC(=O)Nc3ccccc32)cc1	G9a inh 50µM
S=C(NCCc1ccccc1)Nc1ccccn1	G9a inh 1.41µM, HP1b chromo inh inconclusive
Cc1nnc2sc(SCC(=O)Nc3ccc(Br)cc3)nn2c1=O	BAZ2B block 39.8µM, JMJD2A Tudor inh inconclusive
Cn1c(=O)c2cc(S(=O)(=O)NC(C(=O)N3CCCCCC3)c3ccccc3)ccc2n(C)c1=O (stereo not given)	G9a inh 44.7µM
CCC(C)NC(=O)CC1Oc2ccc(Cl)cc2NC1=O (stereo not given)	G9a inh 45µM
O=c1[nH]c(=S)[nH]c2c1C(c1ccc(Cl)cc1)OC(C1CCCCC1)C2 (stereo not given)	none (no result: BAZ2B block, G9a inh, JMJD2A Tudor inh, HP1b chromo inh)
Cc1ccc(S(=O)(=O)CCC(=O)c2cccc([N+](=O)[O-])c2)cc1	G9a inh 1.41µM, JMJD2A Tudor inh 28.2µM, HP1b chromo inh 44.7µM
CCOC(=O)c1c[nH]n(-c2ccccc2)c1=O	none
Cc1ccccc1C(=O)/C=C1/c2ccccc2CC(C)(C)N1C	BAZ2B block 50µM
CCN(CC(=O)Nc1ccc(C(C)=O)cc1)CC(=O)Nc1ccc2c(c1)OCCO2	JMJD2A Tudor inh 0.316µM, HP1b chromo inh inconclusive (no result: BAZ2B block, G9a inh)
CCN1CC2=C(OC(N)=C(C#N)C2c2ccccc2)/C(=C\c2ccccc2)C1 (stereo not given)	BAZ2B block inconclusive
CCN1CC(CN(C)Cc2nc(-c3ccco3)oc2C)CC1=O (stereo not given)	G9a inh 79.4µM
O=C(c1csnn1)N1CCC2(CCCN(c3ccncc3)C2)CC1	none (no result: GLS inh, BAZ2B block, JMJD2A Tudor inh, HP1b chromo inh)
CC(NCC1(N2CCOCC2)CCCCC1)C(=O)N1CCc2ccccc21 (stereo not given)	BAZ2B block 40µM, G9a inh inconclusive, JMJD2A Tudor inh 2.8µM, HP1b chromo inh inconclusive
COc1ccc(OC)c(CNC(=O)c2ccc(C)c(NC(=O)c3nsc4ccccc34)c2)c1	none
CCOC(=O)C1CCN(C(=O)Nc2ccc(OCc3ccccc3)cc2)CC1	none
CC(C)Oc1ccc(C(=O)N(Cc2ccco2)c2ccccn2)cc1	none
Cc1cc(O)c(C(C)C)cc1N=Cc1ccc([N+](=O)[O-])cc1	JMJD2A Tudor inh 44.7µM, HP1b chromo inh 50.1µM (no result: BAZ2B block, G9a inh)
CCOC(=O)c1c(C)[nH]c(CCC(=O)Nc2c(C)cccc2CC)c1C	none
Cn1c(CSCCOc2ccccc2)n[nH]c1=S	G9a inh 10µM, JMJD2A Tudor inh 6.3µM
Cc1csc(SCC(=O)NC(=O)NC2CCCC2)n1	G9a inh 44.7µM
CCN1CCN(c2ncnc3c2c(-c2ccccc2)cn3-c2ccc(F)cc2)CC1	BAZ2B block inconclusive, G9a inh inconclusive, JMJD2A Tudor inh 40µM
Cc1cc2oc(=O)cc(CSc3nc(N)cc(N)n3)c2cc1C(C)C	BAZ2B block 32µM
C#CCOCCOCCOCCNc1nc(N2CCN(C(=O)[C@H]([C@@H](C)O)n3cc(CCCCN)nn3)CC2)nc(N2CCN(C(=O)[C@H]([C@@H](C)CC)n3cc(CCCN=C(N)N)nn3)CC2)n1	BAZ2B block inconclusive, G9a inh 50.1µM

Compound activity: PubChem, National Center for Advancing Translational Sciences (NCATS)
